Most compounds without a hit are left out; they make up all but 2.4% or so of the library.
MEKK2 mut-MEK5 – signal of MEK5 binding to mutant human MEKK2 PB1 domain; bead flow cytometry, Alexa488-MEK5 binding to MEKK2 mutant; percent response, % at 10 µM; actives 0.35% (n = 290,000); in the data active means percent response above about 24%, passing the limit was not always enough
MEKK3 PB1 HTS – raises or lowers MEK5 binding to the human MEKK3 PB1 domain | binding response (% of control), % at 10 µM | bead-based flow cytometry, Alexa488-MEK5 binding to MEKK3; actives lie on both sides; 0 = blocked by unlabeled MEK5, 100 = vehicle | Q99759 | actives 1.4% (n = 290,000);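 active means binding response more than 3 SD above or below the average of its plate-row segment, actives on both sides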;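 further: Alexa488 bead fluorescence after subtracting the streptavidin-only scavenger bead signal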
Target sequence (Q99759 whole entry, looked up, the tested form may be a part): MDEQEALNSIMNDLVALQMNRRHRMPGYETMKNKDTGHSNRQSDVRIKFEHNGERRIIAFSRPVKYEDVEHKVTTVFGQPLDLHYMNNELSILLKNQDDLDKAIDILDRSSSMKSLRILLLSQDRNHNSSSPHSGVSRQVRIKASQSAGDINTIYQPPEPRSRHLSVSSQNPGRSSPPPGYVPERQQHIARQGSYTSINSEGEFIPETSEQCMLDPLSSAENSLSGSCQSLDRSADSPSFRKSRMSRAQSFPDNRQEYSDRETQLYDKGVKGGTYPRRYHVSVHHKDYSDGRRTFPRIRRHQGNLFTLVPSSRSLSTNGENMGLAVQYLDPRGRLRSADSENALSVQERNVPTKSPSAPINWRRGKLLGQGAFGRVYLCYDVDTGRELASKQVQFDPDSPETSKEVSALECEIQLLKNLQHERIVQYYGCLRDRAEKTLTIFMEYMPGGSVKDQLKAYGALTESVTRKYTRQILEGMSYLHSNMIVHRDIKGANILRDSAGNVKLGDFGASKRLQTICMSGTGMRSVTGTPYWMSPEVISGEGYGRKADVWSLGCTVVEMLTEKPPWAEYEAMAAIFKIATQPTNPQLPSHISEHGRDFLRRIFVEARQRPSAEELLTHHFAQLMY
Pf gametocyte – inhibitors of late stage P. falciparum gametocyte viability; actives 0.065% (n = 150,000); inhibition, % at 10.9 µM; P. falciparum stage V gametocytes, ATP luminescence, 24 h; AID 743093;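 active means inhibition above the mean plus 3 SD of compounds within the control limits, set per campaign, cut at about 38% in these data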;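 further: 0% = DMSO wells and 100% = medium only without gametocytes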
Arbovirus anti – blocks arbovirus infection; arbovirus infection cell-based antiviral screen; inhibition, % at 10 µM; actives 0.37% (n = 200,000); AID 1251; in the data active means inhibition above about 30%
MEKK2 WT-MEK5 – raises or lowers MEK5 binding to wildtype human MEKK2 PB1 domain; Q9Y2U5; binding response (% of control), % at 10 µM; actives 1.1% (n = 290,000); bead flow cytometry, Alexa488-MEK5 binding to MEKK2 WT; actives lie on both sides; in the data active means binding response below about 67% or above about 130%
MEKK2wt confirm – raises or lowers MEK5 binding to wildtype human MEKK2, retest | binding response (% of control), % at 10 µM | actives 2.4% (n = 5,900) | bead flow cytometry, Alexa488-MEK5 binding to MEKK2 WT; actives lie on both sides | shares compounds with MEKK3 PB1 HTS; in the data active means binding response below about 16% or above about 210%; inactive means in between
MEKK2mut-MEK5 – signal of MEK5 binding to mutant human MEKK2, retest; actives 2% (n = 5,900); shares compounds with MEKK3 PB1 HTS; percent response, % at 10 µM; bead flow cytometry, Alexa488-MEK5 binding to MEKK2 mutant; in the data active means percent response mostly above about 71%, no sharp cut-off; inactive means mostly below about 38%;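 further: higher means compound restores mutant binding toward wildtype level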
MEKK3 confirm – MEKK3-MEK5 PB1 inhibition, single concentration confirmation. shares compounds with MEKK3 PB1 HTS. bead flow cytometry, Alexa488-MEK5 binding to MEKK3; active compounds read low. binding response (% of control), % at 10 µM. actives 1.8% (n = 5,900);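 active means binding response below 72% of control, or above a set upper limit, though filed actives all read lower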;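 further: 100% = DMSO only wells and 0% = binding blocked by excess unlabeled MEK5; lower values mean stronger disruption of MEK5 binding to MEKK3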
* hit, by the source's call; . = not tested or not shown; [ ] = dose if it differs, or a comment.

SMILES | MEKK2 mut-MEK5 | MEKK3 PB1 HTS | Pf gametocyte | Arbovirus anti | MEKK2 WT-MEK5 | MEKK2wt confirm | MEKK2mut-MEK5 | MEKK3 confirm
COc1ccc(SC[C@H](CC(C)C)N2CCN(C)CCC2=O)cc1 | 2 | 128* | . | . | 146* | 113 | -1 | 103
Cn1c(CNc2ccc(Cl)cc2)nc2ccccc21 | 10 | 106 | -1 | 1 | 105 | . | . | .
O=C(Nc1ccnc(-c2ccncc2)n1)C1CC1 | -4 | 102 | . | 7 | 96 | . | . | .
CN(C)CCCN(C(=O)c1ccc(S(=O)(=O)N2CCCCCC2)cc1)c1nc2c(F)cccc2s1 | 14 | 105 | . | . | 134* | 127 | 10 | 101
CC(=O)Oc1ccc(C(=O)[C@H]2[C@H]3C(=O)N(c4cccc5ccccc45)C(=O)[C@H]3[C@@H]3C=CC=NN32)cc1 | 0 | 179* | -9 | -3 | 101 | 101 | 2 | 103
O=C(COc1ccccc1[N+](=O)[O-])N/N=C/c1ccc(O)cc1 | 0 | 136* | -5 | -11 | 102 | 103 | 1 | 105
COc1cccc(NC(=O)c2ccc(NCCCN3CC(C)CC(C)C3)c([N+](=O)[O-])c2)c1 (centres undefined) | 19 | 111 | 8 | 8 | 139* | 147 | 16 | 109
COc1ccc(NS(=O)(=O)c2ccc(NS(=O)(=O)c3cccs3)cc2)cc1 | 7 | 103 | . | . | 109 | . | . | .
Cc1cccc(-c2ccc(NC(=O)C3CCN(CC4CC4)CC3)cc2)c1 | 35* | 121 | . | . | 159* | 134 | 28 | 102
O=C(CSc1nc2c(sc3ccccc32)c(=O)n1Cc1ccccc1)NCC1CCCO1 (centres undefined) | 4 | 99 | -3 | 0 | 98 | . | . | .
CC1CCCC(C)N1C(=O)COC(=O)Cc1ccc(F)cc1 (centres undefined) | 5 | 103 | . | . | 105 | . | . | .
N=C1SC(CC(=O)Nc2ccccc2[N+](=O)[O-])C(=O)N1c1ccccc1 (centres undefined) | 3 | 113 | 11 | . | 115 | . | . | .
CC1CC(C)(C)CC2(C1)NC(=O)N(CC(=O)NC1CCCc3ccccc31)C2=O (centres undefined) | 2 | 110 | 3 | 2 | 103 | . | . | .
COc1ccc(N2CCN(C(=O)C3CCN(S(=O)(=O)c4cccs4)CC3)CC2)cc1 | -3 | 100 | -15 | -2 | 96 | . | . | .
COc1cccc(C2=CC(c3cccc(OC)c3OC(F)F)n3nnnc3N2)c1 (centres undefined) | 3 | 100 | . | 4 | 98 | . | . | .
COc1cc2c3nnc(-c4ccccc4)c-3cn(Cc3ccccc3F)c2cc1OC | 26 | 96 | 10 | -7 | 153* | 132 | 13 | 99
O=C(O)c1cccc(C(=O)O)c1Br | 11 | 109 | 7 | . | 152* | 104 | 6 | 98
CC(C)(C)NC(=O)CSc1ccc(C(C)(C)C)cc1 | 3 | 97 | 1 | -12 | 100 | . | . | .
CCOC(=O)Cc1nnc(NC(=O)CSc2ncc(-c3ccccc3)nn2)s1 | -17 | 83 | -7 | 4 | 86 | . | . | .
COc1ccc(C2c3ccc4ccccc4c3Oc3ncn(Cc4ccco4)c(=N)c32)cc1OC (centres undefined) | 34 | 103 | -2 | -23 | 161* | 147 | 33 | 109
COc1cccc(CNS(=O)(=O)c2cc(CN3C(=O)c4cccnc4C3=O)ccc2OC)c1 | 4 | 102 | . | . | 102 | . | . | .
c1coc(CNC2CCCCCCC2)c1 | 1 | 98 | 8 | -2 | 106 | . | . | .
CCOC(=O)N1CCN(C(=O)c2cc3c(s2)-c2ccc(Cl)cc2S(=O)(=O)C3)CC1 | 6 | 106 | 4 | -1 | 109 | . | . | .
CCOC(=O)C(NC(=O)Nc1ccc(Cl)cn1)(Oc1ccc(F)cc1)C(F)(F)F (centres undefined) | 3 | 152* | 14 | 18 | 103 | 107 | 11 | 105
O=[N+]([O-])c1ccc(CSc2nnc(SCc3ccccc3)s2)cc1 | -2 | 60*[inhibitor] | . | 8 | 91 | 100 | 0 | 108
SMILES | MEKK2 mut-MEK5 | MEKK3 PB1 HTS | Pf gametocyte | Arbovirus anti | MEKK2 WT-MEK5 | MEKK2wt confirm | MEKK2mut-MEK5 | MEKK3 confirm
CS(=O)(=O)N1N=C(c2ccccc2)CC1c1ccc2c(c1)OCO2 (centres undefined) | . | 20*[inhibitor] | . | 2 | . | 67 | -22 | 68*
O=C(Nc1ccc(F)cc1)c1cccnc1NCCc1ccccc1 | 1 | 142* | -12 | -6 | 112 | 100 | -6 | 103
CC(=O)c1c(C)[nH]c(C(=O)OCC(=O)N2CCc3ccccc32)c1C | -41 | 2.0*[inhibitor] | . | -4 | 1.0*[inhibitor] | 106 | 2 | 101
CC(=O)Nc1ccc(SCC(=O)Nc2ccc(Cl)cn2)cc1 | 0 | 102 | 12 | 5 | 101 | . | . | .
COc1ccc(C2=NOC(C(=O)Nc3c(C)n(C)n(-c4ccccc4)c3=O)C2)cc1 (centres undefined) | 15 | 111 | . | -3 | 109 | . | . | .
COc1ccc2cc3cc(C(=O)Nc4ccccc4N4CCN(C)CC4)oc3nc2c1 | 21 | 113 | . | 1 | 173* | 158 | 33 | 110
CC1CCN(S(=O)(=O)c2ccc(NC(=O)C3CCN(C(=O)c4ccco4)CC3)cc2)CC1 | 8 | 96 | . | . | 101 | . | . | .
O=C(NC1CCN(Cc2ccccc2)CC1)c1cccc(Br)c1 | 6 | 105 | . | . | 110 | . | . | .
COc1ccc(-c2cc(C(=O)O)c3ccccc3n2)c(OC)c1 | 4 | 100 | 0 | 1 | 101 | . | . | .
COc1ccc(/C=N/Nc2cc(C)nc3ccc(OC)cc23)c(OC)c1 | 180* | 114 | -46 | . | 389* | 282* | 141* | 118
Cc1nc(Cl)c(C(=O)NC(=O)NCc2ccccc2)c(C)c1Cl | 1 | 142* | -9 | -9 | 107 | 97 | -6 | 100
Fc1ccc(Oc2ccnc(Cl)n2)c(Cl)c1 | . | . | 0 | . | . | . | . | .
COc1ccc(S(=O)(=O)N2CCCCCC2)cc1NC(=O)Cc1ccccc1F | -19 | 75*[inhibitor] | 18 | . | 79 | 104 | 0 | 102
Cc1ccc2nc(CSc3nc(C)ccc3C#N)[nH]c2c1 | 10 | 109 | . | -5 | 107 | . | . | .
CN(C)S(=O)(=O)c1ccc(Cl)c(NC(=O)c2ccncc2)c1 | 0 | 100 | 2 | -1 | 100 | . | . | .
Cc1ccc(S(=O)(=O)N2CCOCC2)cc1NC(=O)COC(=O)C1COc2ccccc2O1 (centres undefined) | 0 | 144* | 4 | -5 | 109 | 101 | -2 | 98
CC(C)(C(=O)Nc1nccs1)c1ccccc1 | -10 | 104 | -7 | -2 | 98 | . | . | .
CC1Cc2ccccc2N1C1=CC(=O)CCC1 (centres undefined) | -47 | 0.0*[inhibitor] | -3 | 10 | 0.0*[inhibitor] | 108 | 9 | 106
O=C(Nc1nncs1)c1cccnc1Cl | -1 | 96 | . | -1 | 93 | . | . | .
CN1C(=O)C(=O)/C(=C(/O)c2ccccc2)C1c1ccc(Br)cc1 (centres undefined) | 6 | 107 | -6 | . | 111 | . | . | .
O=C(Nc1ccccn1)c1cc2cc([N+](=O)[O-])ccc2s1 | 79* | 106 | 9 | 5 | 103 | 105 | 8 | 106

Screening data as filed in PubChem.
